Data from the supplement of paper PMC6555819.

Columns and labels:
Assay in all cases: PBM binding z-score (relative to random genomic background probes); higher = stronger binding; sequences stand for … in GC…GCGATTGACAGCGTAGAATGAAGG
[1] = test system: RARb homodimer (NR concentration 270 nM)
Method in brief: (§1)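 Random background probes are the reference for binding z-scores. These scores derive from regression-normalized fluorescence on custom Agilent 4×180K protein-binding microarrays incubated 1 h with ligand-free nuclear receptor dimers. Binding was detected with antibodies against each partner (one per run).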

[2] = test system: RARg:RXRa (NR concentration 270 nM, RXRa partner concentration 90 nM)
Method in brief: as §1

[3] = test system: RARg homodimer (NR concentration 270 nM)
Method in brief: as §1

[4] = test system: RXRa DBDmut IVT, anti-RXR (DBD mutation: RXRa K156A/R161A, NR concentration 90 nM)
Method in brief: as §1

[5] = test system: RXRa homodimer (NR concentration 180 nM)
Method in brief: as §1

[6] = test system: THRa:RXRa (NR concentration 90 nM, RXRa partner concentration 90 nM)
Method in brief: as §1

[7] = test system: THRa homodimer (NR concentration 90 nM)
Method in brief: as §1

[8] = test system: VDR:RXRa (NR concentration 270 nM, RXRa partner concentration 90 nM)
Method in brief: as §1

[9] = test system: VDR homodimer (NR concentration 270 nM)
Method in brief: as §1

Sequence	PBM binding z-score [1]	PBM binding z-score [2]	PBM binding z-score [3]	PBM binding z-score [4]	PBM binding z-score [5]	PBM binding z-score [6]	PBM binding z-score [7]	PBM binding z-score [8]	PBM binding z-score [9]
AGAATGAGGTTTTACGTAGATCAGGGAAGAAAGT	-0.169	-0.132	0.114	0.185	-0.108	0.3	0.0915	-0.19	0.172
CCGACTGGGTCATAAGGTTACCATAAGCCAGCCC	3.46	4.62	3.25	0.935	3.8	3.13	1.94	2.81	0.993
CCTACTGGGCTAAAGGTCATTGATTCCAATGCTC	4.22	4.96	4.27	1.17	5.21	3.15	0.533	4.38	2.18
GCTATTAGTTGAAAGGGCAACCCAATGATTCTCG	1.98	1.31	1.34	1.09	1.3	0.458	-0.122	0.662	0.235
CCTTACGGGTCAAGGTTATAGCGCGGGTGGTACG	3.48	4.83	4.46	1.19	5.01	2.96	0.728	3.22	1.52
GCTATTAGTTGACAGGGCAACCGAATGATTCTCG	0.837	0.251	0.693	0.605	0.324	-0.129	-0.0185	-0.414	-0.0905
ATCTCTAGGTAAGACTCCGTTCAGTGAAGAACGC	0.62	0.111	0.108	0.35	-0.00325	0.381	0.809	0.0228	0.435
CCTTACCGGTCACTCCAGGTTATAGCATCGGAGT	2.64	2.41	3.52	0.359	0.865	3.88	1.32	1.46	0.951
GCGACTGGAGCATCAGCAGGTTACCATAACTTAA	-0.0503	-0.127	-0.161	-0.526	0.0977	0.179	-0.37	-0.345	-0.639
ACTATTAGTTGAGACGAAGGCAACCGATAGGTTG	-0.559	-0.255	0.233	0.0754	-0.207	-0.702	-0.7	-0.504	-0.261
ACTCGGAGGACAAAGGGCAGAGCTACGCCAGTGA	1.69	1.81	1.91	0.468	0.615	0.877	-0.631	-0.214	-0.288
TAGCCTGGGTCATGGGCCAGTATACCACGCGAAC	2.24	3.99	3.38	-1.06	3.73	2.39	-0.0617	1.82	-0.187
GTTGCTAGGTCAGGTTGGTCAGCTAACGGGTACG	3.23	2.74	4.18	0.0427	1.4	2.02	1.06	0.892	0.821
TCGAGTAGGTTAGTCTGGGCATTCAGCCAACATA	-0.367	-0.389	-0.417	-0.133	-0.273	0.0539	-0.454	-0.0618	-0.466
TCGTGTAGATCAGCAGGTTAAGAAAGCTGGCCAA	-0.0746	-0.298	-0.396	0.345	-0.115	0.0652	-0.429	0.0438	-0.282
CCTACAGGGCCACGAAAGGTCATTGATTCAGTGA	5.01	5.13	5.03	0.833	5.27	4.25	0.829	4.61	2.2
CTCGAAAGGTCGTGCTCAGGTTAGTATACCAAAC	3.37	5.5	4.17	2.12	5.47	3.73	0.934	3.79	1.3
GGAACGAGGGCATTCGAGTTGATAGCGTGGCGAT	0.509	0.892	1.16	3	0.583	3.13	-0.46	3.59	3.6
CCTCGGAGGACAGAAGATCAGAGCTGTCCGCTTT	-0.501	-0.0315	0.0841	-0.174	-0.41	-0.0672	-0.73	-0.618	-0.8
CCTTACGTGTCACTCCAGGTTATAGCATCGGAGT	1.36	0.925	1.27	1.09	0.845	3.43	1.14	1.33	1.24
GGAACGAGGGCAAAGTTGATCGCATCTGTCGACG	1.19	1.83	1.8	2.72	1.92	1.19	-0.32	1.1	1.61
TAGCCTAGGTCATGCAGGCCAGTATAGTGTCGGC	2.76	4	4.12	0.936	2.96	3	0.919	3.25	0.989
TCGAGTAGGTTACCACTGGGGCATTCAGCTTTCT	0.339	0.939	0.436	0.044	0.129	0.242	-0.96	-0.368	-0.613
GCAGACAGGTGAAACGCAGGCAACTCAGGGTGGC	-0.0684	0.39	0.237	-0.513	0.435	0.404	-0.656	-0.567	-0.588
CGAACTAGGTCTGAACAGGACAGTGAAGGATGAT	0.0456	0.195	0.136	-0.233	0.134	0.536	-0.761	-0.557	-0.4
CTCGAAAGGTCGGTTGAGGTGATTATACGGATAA	2	2.51	2.53	0.846	2.12	4.96	1.15	3.1	0.404
